The values below come from PubChem BioAssay (NCI).

Among the test systems are T-47D breast; BT-549 breast; MDA-MB-435 melanoma; SW-620 colon; MCF7 breast; HCT-116 colon; HCC-2998 colon; KM12 colon.
Test in all cases: NCI-60 one-dose screen, 48 h (100 = growth as untreated, 0 = no growth, -100 = all killed)
Conditions in all cases: 10 µM unless noted

Molecules are shown by their SMILES. About 83,000 compounds went through this panel and 20% of them were active in at least one assay; those are over-represented in the sample as a whole.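 96-well plates, one dose, 48 hours. Percent growth reported; active if below 10.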 A number with no mark means an inactive call. Calls of active or inactive are those of the source.

Turning to `C=C1C(=O)O[C@H]2[C@H]1CC/C(COC(=O)NCc1cccc(OC)c1)=C\CC[C@@]1(C)O[C@@H]21`, the growth with T-47D breast is 11.9%; with BT-549 breast, 16.6%; in the test on MDA-MB-435 melanoma, 45.5%; with SW-620 colon, -35.4% (active); with MCF7 breast it was 8.22% (active); in the test on HCT-116 colon, -70.9% (active). Moreover, the growth in the test with HCC-2998 colon was 81.6%.

`CCN(CCC#N)c1ccccc1`: the growth in the test on T-47D breast is 101%; in the test on BT-549 breast, 110%; in the test on MDA-MB-435 melanoma it was 109%; with SW-620 colon, 101%; with MCF7 breast, 105%; with HCT-116 colon it was 105%. Besides, the growth with HCC-2998 colon is 109%.

With `Cc1c2c(cc3c1[nH]c1ccccc13)C=NCC2`, the growth is 73.7% in the test on T-47D breast; 79.6% in the test with BT-549 breast; 94.9% in the test on MDA-MB-435 melanoma; 97% in the test with SW-620 colon; 60.8% in the test with MCF7 breast; 71.1% in the test on HCT-116 colon. Besides, in the test with HCC-2998 colon, the growth is 96.8%.

For the compound `CC(=O)Nc1c(Br)cc2c(c1Br)Cc1cc(Br)ccc1-2`, the growth in the test on T-47D breast is 38.9%; in the test with BT-549 breast, 77.3%; in the test with MDA-MB-435 melanoma, 69.3%; with SW-620 colon, 41.7%; in the test with MCF7 breast, 59.9%; with HCT-116 colon it was 46.6%. In addition, the growth was 102% in the test on HCC-2998 colon and 59.6% with KM12 colon.

With `N=C(N)c1ccc(NCCNc2ccc(C(=N)N)cc2)cc1`, the growth with T-47D breast was 137%; with BT-549 breast, 133%; with MDA-MB-435 melanoma, 105%; with SW-620 colon, 106%; in the test on MCF7 breast it was 101%; with HCT-116 colon, 114%. The growth is 119% in the test with HCC-2998 colon and 105% in the test on KM12 colon.

As to `COc1ncnc2[nH]cc(CN3CCN(c4ccc(F)cc4)CC3)c12`, the growth with T-47D breast was 104%; with BT-549 breast it was 107%; in the test on MDA-MB-435 melanoma, 91.9%; with SW-620 colon, 108%; in the test on MCF7 breast, 103%; in the test on HCT-116 colon, 111%. In addition, the growth was 104% with HCC-2998 colon and 109% in the test with KM12 colon.

For the compound `C#C[C@]1(O)CC[C@H]2[C@@H]3CC=C4c5sc(-c6cccc(Br)c6)nc5CC[C@]4(C)[C@H]3CC[C@@]21C`, the growth in the test on T-47D breast is 80.6%; in the test on BT-549 breast, 87.3%; in the test on MDA-MB-435 melanoma, 91.7%; in the test with SW-620 colon, 87.9%; in the test with MCF7 breast, 55.3%; in the test on HCT-116 colon, 83.6%. In addition, the growth with HCC-2998 colon is 85.1%; in the test with KM12 colon it was 63.8%.

Turning to `CC1(C)CN(CCNc2nccc(-c3c(-c4cccc(O)c4)nc4sccn34)n2)S(=O)(=O)N1`, the growth in the test on T-47D breast is 75.6%; with BT-549 breast, 80.9%; in the test with MDA-MB-435 melanoma it was 19.9%; with SW-620 colon, 87.6%; in the test on MCF7 breast, 70%; with HCT-116 colon, 28%. The growth in the test on HCC-2998 colon was 93.4%; in the test with KM12 colon, 76.4%.

`C[C@@H]1CC2C3CCC4=CC(=O)C=C[C@]4(C)[C@@]3(Cl)[C@@H](O)C[C@]2(C)[C@@]1(OC(=O)c1ccco1)C(=O)CCl` (stereo not given in full): the growth is 97.1% with T-47D breast; 27.9% with BT-549 breast; 73.4% in the test on MDA-MB-435 melanoma; 95.3% in the test on SW-620 colon; 58.9% with MCF7 breast; 57.4% in the test on HCT-116 colon. For the same compound, the growth was 75.9% with HCC-2998 colon and 76.9% in the test on KM12 colon.

In the case of `COc1ccc(-c2conc2-n2nc(-c3ccccc3)nc2-c2ccccc2)cc1`, the growth with T-47D breast was 102%; with BT-549 breast, 104%; in the test with MDA-MB-435 melanoma, 105%; with SW-620 colon, 104%; in the test on MCF7 breast, 89.1%; in the test with HCT-116 colon, 97.2%. Further, the growth was 105% in the test with HCC-2998 colon and 110% in the test on KM12 colon.

Consider `C=CC(=O)N1CN(C(=O)C=C)CN(C(=O)C=C)C1`, for which the growth in the test with T-47D breast was 33.6%; in the test on BT-549 breast it was 76.3%; in the test with MDA-MB-435 melanoma it was 81.2%; in the test with SW-620 colon, 15.3%; with MCF7 breast, 39.6%; in the test on HCT-116 colon, 13.7%. Moreover, the figures for the growth in the test with HCC-2998 colon and with KM12 colon were 101% and 85.8%, respectively.

Consider `NC(=S)N1N=C(c2ccc(Cl)cc2)CC1c1cc2ccccc2[nH]c1=O` (stereo not given), for which the growth is 89.2% in the test on T-47D breast; 102% in the test with BT-549 breast; 104% with MDA-MB-435 melanoma; 108% in the test with SW-620 colon; 95.5% with MCF7 breast; 103% in the test on HCT-116 colon. For the same compound, the figures for the growth in the test on HCC-2998 colon and in the test on KM12 colon were 111% and 114%, respectively.

Consider `O=S(=O)(Cc1ccc(Cl)cc1Cl)c1ccc(Cl)cc1`, for which the growth with T-47D breast is 47.5%; with BT-549 breast, 62.7%; with MDA-MB-435 melanoma, -33.1% (active); in the test on SW-620 colon it was 37.5%; in the test on MCF7 breast it was 22.1%; with HCT-116 colon, 26.9%. The figures for the growth with HCC-2998 colon and in the test with KM12 colon were 31.7% and 33.6%, respectively.

As for `CC1CCN(CCCCCOc2ccc3oc4ccc(Cl)cc4c(=O)c3c2)CC1`, the growth in the test with T-47D breast was 63.4%; in the test with BT-549 breast it was 76.2%; in the test with MDA-MB-435 melanoma it was 21.4%; in the test on SW-620 colon it was 46.7%; in the test with MCF7 breast, 59.8%; with HCT-116 colon, 23.9%. Moreover, the growth with HCC-2998 colon is 78.4%; with KM12 colon, 62.3%.

Regarding `COc1cnc2c(c1)C(=O)c1c-2n(CCCN2CCN(C)CC2)c(=O)c2cc(Cl)ccc12`, the growth is 8.74% (active) with T-47D breast; 56.5% with BT-549 breast; 38% in the test with MDA-MB-435 melanoma; 1.45% (active) with SW-620 colon; 20.8% in the test with MCF7 breast; 32% with HCT-116 colon. The growth in the test with HCC-2998 colon is 66.8%; in the test with KM12 colon, 45.5%.

Consider `Fc1cc(-c2cnc3nonc3n2)c(Cl)cc1Cl`, for which the growth in the test on T-47D breast was 63.2%; in the test on BT-549 breast, 99.7%; in the test on MDA-MB-435 melanoma, 90.1%; in the test on SW-620 colon, 38.7%; in the test with MCF7 breast, 69.7%; in the test on HCT-116 colon it was 7.65% (active). The results for the growth in the test with HCC-2998 colon and in the test on KM12 colon were 103% and 88.2%, respectively.
